Laboratory results from PubChem BioAssay AID2391 (Southern Research Specialized Biocontainment Screening …, 2010).
About 410 (0.13%) of roughly 310,000 compounds were called active. Roughly 2% stayed inconclusive and do not appear here. No rule for the calls is given here. Not all results are given here. Results with a measured potency or affinity are listed apart.

Test: inhibition of RSV-induced cytopathic effect – HEp-2 cells, primary 10 µM value included (AID 2391)
Conditions: at 10 µM, active compounds read high

CPE inhibition, inactive:
CCc1nn(CC(=O)NCCCN(Cc2ccccc2)C(C)C)c(=O)c2cc3sccc3n12 3.25%
CC(OC(=O)CSc1ccc(F)cc1)C(=O)NC1(C#N)CCCCC1 (stereo unspecified) 1.61%
CC(C)(C)SCCNS(=O)(=O)c1ccccc1 2.31%
COc1ccc(C(=O)N/C(=C/c2cccs2)C(=O)NN)cc1OC 0.82%
O=C(N/C(=C/c1cccs1)c1nc2ccccc2[nH]1)c1ccccc1 -0.44%
COc1ccc(/C=C(/NC(=O)c2ccccc2)c2nc3ccccc3[nH]2)cc1OC 1.75%
Cc1ccc(C(=O)N/C(=C\c2cccs2)c2nc3ccccc3[nH]2)cc1 1.69%
Cc1ccc2c(=O)cc(C(=O)Nc3ccc(S(=O)(=O)Nc4onc(C)c4C)cc3)oc2c1 1.69%
Cc1ccc2oc(C(=O)Nc3ccc(S(=O)(=O)Nc4ncccn4)cc3)c(C)c2c1 1.95%
Cc1ccc2oc(C(=O)Nc3ccc(S(=O)(=O)Nc4onc(C)c4C)cc3)cc(=O)c2c1 1.61%
Cc1cc(C)c(C(=O)Nc2ccc(S(=O)(=O)Nc3onc(C)c3C)cc2)c(C)c1 0.27%
O=C(N/N=C/c1cc2c(cc1Cl)OCO2)c1cccc(Br)c1 0.51%
COc1ccc(C(c2nnnn2Cc2ccccc2)N2CCN(c3nc4ccccc4s3)CC2)cc1OC (stereo unspecified) 8.79%
CNC(=O)NC(=O)COC(=O)/C=C/c1cccc(Br)c1 4.26%
COC(=O)c1cccc(CSc2nc(-c3ccccc3)c(C#N)c(=O)[nH]2)c1 -0.22%
O=C(COc1ncnc2ccc(Br)cc12)NC1CCCC1 -0.78%
N#CCSc1ncnc2ccccc12 0.16%
COCCNC(=O)COc1ncnc2ccc(Br)cc12 0%
O=C(COc1ncnc2ccccc12)NCCc1ccccc1 4.07%
c1ccc(CSc2ncnc3ccccc23)cc1 -0.1%
c1ccc(OCCOc2ncnc3ccccc23)cc1 2.27%
CCOC(=O)c1c(C)c(C(=O)Nc2ccc3c(c2)OCCO3)c(C)n1C -0.46%
N#Cc1nc(-c2ccco2)oc1NCc1ccco1 1.01%
O=C(COc1ccccc1)Nc1ccccc1C(=O)NCc1ccco1 -0.74%
COc1ccc(NC(=O)CN(C)C(=O)c2ccc3[nH]c4c(c3c2)CC(C)CC4)cc1 (stereo unspecified) 6.52%
CC1CCc2[nH]c3ccc(C(=O)N(C)CC(=O)Nc4ccc(F)cc4)cc3c2C1 (stereo unspecified) 5.53%
CCOc1cccc2c1OC1(C)CC2NC(=O)N1c1ccc(OC)cc1 (stereo unspecified) 0.71%
C=CCN(c1ccc(F)cc1)S(=O)(=O)c1cc(C(=O)OCC(=O)N(C)C2CCS(=O)(=O)C2)ccc1Cl (stereo unspecified) 0.97%
CCC(=O)NC(=S)Nc1ccc(NC(=O)COc2ccc(Cl)cc2Cl)cc1 3.92%
CCC(=O)NC(=S)Nc1ccc(NC(=O)COc2ccccc2)cc1 -0.96%
Nc1nc(SCCN2C(=O)c3ccccc3C2=O)n[nH]1 -0.57%
CCOC(=O)C1(Cc2ccccc2)CCN(Cc2cccn2-c2nccs2)CC1 3.06%
CCOC(=O)C1(Cc2cccc(OC)c2)CCN(Cc2cccn2-c2ccccn2)CC1 0.49%
O=C(O)CN=C(NS(=O)(=O)c1ccc(Cl)cc1)c1ccc(F)cc1 0.86%
CCOC(=O)CSc1nc2ccccc2c(=O)n1Cc1ccco1 0.79%
O=C(CSc1nc2ccccc2c(=O)n1Cc1ccco1)NCc1ccco1 0.72%
Cc1[nH]n(-c2ccccc2)c(=O)c1Sc1ccc(Cl)cc1 2.83%
Cc1ccc(OCCn2cnc3cc([N+](=O)[O-])ccc3c2=O)cc1 5.29%
COc1ccc(N(CC(=O)NC2CCCCC2)C(=O)c2ccc(C)s2)cc1OC 5.93%
COc1ccc(N(CC(=O)NC2CCCC2)C(=O)c2ccc(C)s2)c(OC)c1 41%
CC(=O)c1ccc(OCCCC(=O)NNC(=O)c2ccccn2)cc1 1.08%
Cn1c(=O)c2ccccc2n(CC(=O)N2CCCc3ccccc32)c1=O 12.6%
COc1cc(C2NC(=O)NC(C)=C2C(=O)OCc2ccc(C)cc2)cc(OC)c1OC (stereo unspecified) 1.37%
CN(CC(=O)Nc1ccc(Cl)c(Cl)c1)C(=O)CNC(=O)C1CCCCC1 -0.65%
O=C(Cn1cnc2ccccc21)N/N=C/c1ccccc1 1.41%
CCOC(=O)c1c(-c2ccccc2)csc1NC(=O)c1cc(-c2ccccc2OC)on1 3.07%
COC(=O)c1c(-c2ccc(C)cc2)csc1NC(=O)c1c(-c2ccccc2)noc1C 45.8%
CCOC(=O)c1c(-c2cccc(C)c2)csc1NC(=O)C1CC=CCC1C(=O)O (stereo unspecified) 1.3%
COC(=O)c1c(-c2ccccc2)noc1C 3.69%
O=C(COc1ccc(S(=O)(=O)N2CCOCC2)cc1)NC1CC1 0.7%
CCO/N=C1\C(=O)N(c2ccccc2)c2ccccc21 10.6%
CN1CCN(c2ccc(Nc3ccnc4cc(Cl)ccc34)cc2)CC1 0.21%
Cc1ccc2[nH]ccc(=O)c2c1 4.4%
CNc1oc(-c2cccc3ccccc23)nc1C#N 22.2%
CCNc1oc(-c2cccc3ccccc23)nc1C#N 31%
O=C(NC1CCCCC1)c1cc(S(=O)(=O)N2CCOCC2)c(Cl)cc1Cl -0.26%
CC1CCN(C(=O)CCc2nnc3ccc(NCCCN4CCCC4=O)nn23)CC1 2.33%
COC(=O)c1ccc(COC(=O)CNC(=O)c2ccc(-c3ccccc3)cc2)cc1 3.63%
COc1ccc2oc(C(=O)NCCC(C)C)c(C)c2c1 3.36%
Cc1nc2ccccc2nc(C)c1=NOCc1cccc(Cl)c1 3.77%
Cc1nc2ccccc2nc(C)c1=NOCc1ccc(C#N)cc1 3.19%
CCNC(=O)CC1C(=O)N(c2ccc(F)cc2)C(=S)N1CCc1ccncc1 (stereo unspecified) -1.58%
CCOC(=O)c1sc(NS(=O)(=O)c2ccc(F)cc2)nc1C -0.12%
O=S(=O)(NC1CCN(Cc2ccccc2)CC1)c1ccc2ccccc2c1 -0.58%
CCOc1cc(C(=S)N2CCCC2)ccc1O 0.51%
COC(=O)N/N=C/c1ccc(-c2cc(Cl)cc(Cl)c2)o1 42.2%
COC(=O)N/N=C/c1ccc(-c2cc(Cl)ccc2Cl)o1 -0.35%
O=C(c1ccc(F)cc1)N1CCN2C(=O)c3ccccc3C12c1ccc(Cl)cc1 (stereo unspecified) 73.1%
Cc1ccc(C(=O)N2CCN3C(=O)c4ccccc4C23c2ccccc2)cc1 (stereo unspecified) 3.84%
Cc1nc2ccccc2nc1OCc1ccc([N+](=O)[O-])cc1 1.85%
Nc1ccc(C(=O)Nc2ccco2)cc1 0.93%
Nc1c(-c2cccs2)cnc2c(-c3ccc(F)cc3)cnn12 10.8%
CCCn1c(SCC(=O)Nc2cc(C)on2)nc2c1c(=O)n(C)c(=O)n2C -0.53%
COc1ccc(S(=O)(=O)N2CCCCC2)cc1NC(=O)C1CC1 -0.43%
O=C(COC(=O)c1cnccn1)c1ccc(C2CCCCC2)cc1 1.84%
Cc1cc(NC(=O)C(C)SCC(=O)OCC(=O)N(C)c2ccccc2)no1 (stereo unspecified) 0.41%
Cc1cccc(N(Cc2ccccc2)C(=O)CSC(C)C(=O)Nc2cc(C)on2)c1 (stereo unspecified) 15.8%
CNC(=S)SCCOc1ccccc1 1.7%
COc1ccc(-n2nc(C(=O)NCC(=O)N3CCCC(C)C3)c3ccccc3c2=O)cc1 (stereo unspecified) 2.49%
CCC(C)NC(=O)c1cc2cc3ccc(OC)cc3nc2o1 (stereo unspecified) 4.45%
COc1ccc2cc3cc(C(=O)NC4CC4)sc3nc2c1 6.36%
CCc1ccccc1NC(=O)NNC(=O)CCc1ccc(OC)cc1 1.38%
COc1cccc(CNCc2cc(OC)cc(OC)c2)c1 -0.77%
CN(C)c1nc(N/N=C/c2c[nH]c3ccccc23)nc(N2CCOCC2)n1 5.13%
C(=N\Nc1nc(Nc2ccccc2)nc(N2CCOCC2)n1)/c1c[nH]c2ccccc12 38.2%
Cc1ccc(S(=O)(=O)NC2CCSC2=O)cc1C (stereo unspecified) 0%
COc1cccc(C(c2c(NC(=O)c3ccco3)sc(C)c2C)N2CCOCC2)c1 (stereo unspecified) 0.09%
Cc1sc(NC(=O)c2ccco2)c(C(c2ccncc2)N2CCOCC2)c1C (stereo unspecified) 6.19%
COC(=O)c1ccccc1S(=O)(=O)N1CCC(C(=O)OC(C)C(=O)NC(N)=O)CC1 (stereo unspecified) 1.21%
CCOc1ccc(OCCNC(=O)c2oc3ccccc3c2COC)cc1 2.63%
O=C1CCCCC1C(=O)c1cn(-c2ccc(Cl)c(Cl)c2)nn1 (stereo unspecified) 1.71%
N#Cc1c(N2CCCCC2)nc(N)c2c(N)nc3c(c12)CC(c1ccccc1)O3 (stereo unspecified) 18.6%
CC1CCN(C(=O)c2cc3nc(-c4ccccc4)cc(-c4ccccc4)n3n2)CC1 -0.54%
O=C(O)c1cc2nc(-c3ccccc3)cc(-c3ccccc3)n2n1 0.05%
O=C(c1cc2nc(-c3ccccc3)cc(-c3ccccc3)n2n1)N1CCCC1 -1.34%
CN1CCN(C(=O)c2cc3nc(-c4ccccc4)cc(-c4ccccc4)n3n2)CC1 -2.59%
